# Test results as given in PubChem BioAssay (NCATS).
# Inconclusive results are not listed. Entries that show only a call come without a potency. The source made the active and inactive calls. The call rests on the fitted dose curve; in most records, active means well fitted curve in the direction sought with a large enough effect; inconclusive means small, poorly fitted or top-dose-only effect, or another doubt; inactive means no such curve, though single readings can be large; an effect the other way counts as inactive or inconclusive.
# Assays:
# [1] = S16 Schwann cell PMP22 intronic element firefly luciferase assay (AID 624032); further: nearly all actives have a fitted effect of over 30% in size
# Procedure, shortened: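 Rat S16 Schwann cells stably carrying a PMP22 intronic element-driven Fluc reporter were seeded overnight, then exposed to compounds for 24 h at 37 °C. Luminescence was normalized to PTC124 (positive control) and DMSO (0% activity).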
# AA1029 = experiment: qHTS profiling for inhibitors of Plasmodium falciparum proliferation (AID 504749); further: nearly all actives have a fitted effect of over 60% in size; conditions: P. falciparum in erythrocytes, SYBR Green DNA, 72 h; series mostly up to 28.7 µM
# Procedure, shortened: (§1)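 Quantitative HTS: compounds pinned into medium, infected erythrocytes added (0.3% parasitemia, 2.5% hematocrit), 72 h culture at 37 C under 5% CO2. Saponin/Triton lysis with SYBR Green I, overnight RT, then fluorescence read.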
# AS120 = experiment: as above; conditions: P. falciparum in erythrocytes, SYBR Green DNA, 72 h; series mostly up to 28.7 µM
# Procedure, shortened: as §1
# ATS95 = experiment: as above; conditions: P. falciparum in erythrocytes, SYBR Green DNA, 72 h; series mostly up to 28.7 µM
# Procedure, shortened: as §1
# CP217 = experiment: as above; conditions: P. falciparum in erythrocytes, SYBR Green DNA, 72 h; series mostly up to 28.7 µM
# Procedure, shortened: as §1
# CP247 = experiment: as above; conditions: P. falciparum in erythrocytes, SYBR Green DNA, 72 h; series mostly up to 28.7 µM
# Procedure, shortened: as §1
# CP256 = experiment: as above; conditions: P. falciparum in erythrocytes, SYBR Green DNA, 72 h; series mostly up to 28.7 µM
# Procedure, shortened: as §1
# CP260 = experiment: as above; conditions: P. falciparum in erythrocytes, SYBR Green DNA, 72 h; series mostly up to 28.7 µM
# Procedure, shortened: as §1
# CP265 = experiment: as above; conditions: P. falciparum in erythrocytes, SYBR Green DNA, 72 h; series mostly up to 28.7 µM
# Procedure, shortened: as §1
# CP266 = experiment: as above; conditions: P. falciparum in erythrocytes, SYBR Green DNA, 72 h; series mostly up to 28.7 µM
# Procedure, shortened: as §1
# CP297 = experiment: as above; conditions: P. falciparum in erythrocytes, SYBR Green DNA, 72 h; series mostly up to 28.7 µM
# Procedure, shortened: as §1
# CP335 = experiment: as above; conditions: P. falciparum in erythrocytes, SYBR Green DNA, 72 h; series mostly up to 28.7 µM
# Procedure, shortened: as §1
# GB4 = experiment: as above; conditions: P. falciparum in erythrocytes, SYBR Green DNA, 72 h; series mostly up to 28.7 µM
# Procedure, shortened: as §1
# P93_24 = experiment: as above; conditions: P. falciparum in erythrocytes, SYBR Green DNA, 72 h; series mostly up to 28.7 µM
# Procedure, shortened: as §1
# P94_40 = experiment: as above; conditions: P. falciparum in erythrocytes, SYBR Green DNA, 72 h; series mostly up to 28.7 µM
# Procedure, shortened: as §1
# PC15 = experiment: as above; conditions: P. falciparum in erythrocytes, SYBR Green DNA, 72 h; series mostly up to 28.7 µM
# Procedure, shortened: as §1
# SC27B = experiment: as above; conditions: P. falciparum in erythrocytes, SYBR Green DNA, 72 h; series mostly up to 28.7 µM
# Procedure, shortened: as §1
# TAB109 = experiment: as above; conditions: P. falciparum in erythrocytes, SYBR Green DNA, 72 h; series mostly up to 28.7 µM
# Procedure, shortened: as §1
# TAB165 = experiment: as above; conditions: P. falciparum in erythrocytes, SYBR Green DNA, 72 h; series mostly up to 28.7 µM
# Procedure, shortened: as §1
# DIV14 = experiment: as above; conditions: P. falciparum in erythrocytes, SYBR Green DNA, 72 h; series mostly up to 28.7 µM
# Procedure, shortened: as §1
# Potency means the concentration at half of the fitted maximal effect.
Compound,Potency [1],Potency (AA1029),Potency (AS120),Potency (ATS95),Potency (CP217),Potency (CP247),Potency (CP256),Potency (CP260),Potency (CP265),Potency (CP266),Potency (CP297),Potency (CP335),Potency (GB4),Potency (P93_24),Potency (P94_40),Potency (PC15),Potency (SC27B),Potency (TAB109),Potency (TAB165),Potency (DIV14)
C[C@H](N)Cc1ccccc1,inactive,inactive,inactive,inactive,inactive,inactive,inactive,inactive,inactive,inactive,inactive,inactive,inactive,inactive,inactive,inactive,inactive,inactive,inactive,–
CCCCCc1cc(O)c2c(c1)OC(C)(C)C1CC=C(C)CC21 (configuration not stated),–,2820 nM (active),2240 nM (active),3160 nM (active),2240 nM (active),5010 nM (active),11200 nM (active),1780 nM (active),3550 nM (active),12000 nM (active),–,3380 nM (active),1690 nM (active),2510 nM (active),2510 nM (active),5010 nM (active),2000 nM (active),3160 nM (active),2000 nM (active),1510 nM (active)
CCCN1CCCC2Cc3nc(N)ncc3CC21 (configuration not stated),inactive,inactive,inactive,inactive,inactive,inactive,inactive,inactive,inactive,inactive,inactive,inactive,inactive,inactive,inactive,inactive,inactive,inactive,inactive,inactive
C=CC[N+]1(C)CCC23c4c5ccc(O)c4O[C@H]2C(=O)CC[C@@]3(O)C1C5 (some centres not stated),inactive,inactive,inactive,inactive,inactive,inactive,inactive,inactive,inactive,inactive,inactive,inactive,inactive,inactive,inactive,inactive,inactive,inactive,inactive,inactive
C=CC[C@]1(O)CCC2C3CCC4=CCCCC4C3CCC21C (some centres not stated),22800 nM (active),inactive,inactive,–,inactive,inactive,inactive,inactive,inactive,–,inactive,inactive,inactive,inactive,–,–,inactive,inactive,inactive,–
CCC(=O)OC1(c2ccccc2)CCN(C)CC1C (configuration not stated),inactive,–,–,–,–,–,–,–,–,inactive,12000 nM (active),–,7570 nM (active),–,–,inactive,–,–,–,inactive
C#C[C@]1(O)CC[C@H]2[C@@H]3CCC4=CC(=O)CCC4(C)[C@H]3CCC21C (some centres not stated),inactive,inactive,inactive,inactive,inactive,–,inactive,inactive,inactive,inactive,–,inactive,inactive,inactive,inactive,inactive,inactive,inactive,inactive,inactive
CC(C)CCC(=O)OC1CCC2C3CCC4=CC(=O)CC[C@]4(C)C3CC[C@]12C (some centres not stated),–,–,–,–,–,–,7940 nM (active),11200 nM (active),7940 nM (active),inactive,inactive,–,inactive,–,–,–,–,–,–,inactive
CC(Cc1ccccc1)N(C)C (configuration not stated),inactive,inactive,inactive,inactive,inactive,inactive,inactive,inactive,inactive,inactive,inactive,inactive,–,inactive,inactive,inactive,inactive,inactive,inactive,inactive
C[C@]12CC[C@H]3[C@@H](CC[C@@]45O[C@@H]4C(=O)C(C#N)C[C@]35C)[C@@H]1CC[C@@H]2O (some centres not stated),inactive,–,–,–,–,inactive,–,inactive,–,inactive,inactive,inactive,–,–,inactive,inactive,–,–,–,inactive
CC1CC[C@@]2(NC1)OC1CC3C4CC[C@@H]5CC(O)CC[C@@]5(C)C4CC[C@]3(C)C1C2C (some centres not stated),inactive,inactive,–,inactive,–,–,–,–,–,inactive,inactive,–,–,–,–,inactive,–,inactive,–,–
CCC/C=C/C=C/C(=O)OC1/C(=C/C(=O)OC)CC2CC(C(C)O)OC(=O)CC(O)CC3CC(OC(C)=O)C(C)(C)C(O)(CC4C/C(=C/C(=O)OC)CC(/C=C\C(C)(C)C1(O)O2)O4)O3 (configuration not stated),inactive,1780 nM (active),1000 nM (active),2510 nM (active),794 nM (active),2820 nM (active),1260 nM (active),2820 nM (active),1410 nM (active),–,1690 nM (active),1900 nM (active),1510 nM (active),2240 nM (active),2240 nM (active),2240 nM (active),2510 nM (active),2510 nM (active),1410 nM (active),1070 nM (active)
